Potency data for 10 compounds are collected here from PubChem BioAssay (NCATS).

Test [1] has as its target Cytochrome P450 2C9 (Homo sapiens) (UniProt P11712). Kind of test: Cytochrome P450 family 2 subfamily C member 9 (CYP2C9) small molecule antagonists: luciferase biochemical (cell-free) qHTS assay (AID 1645842; active means well fitted curve in the direction sought with a large enough effect in the repeat runs; an effect the other way counts as inactive or inconclusive; further: nearly all actives have a fitted effect of over 55% in size). As to conditions: P450-Glo CYP2C9 enzyme assay, luciferin luminescence; series mostly up to 57.4 µM. The method in brief:
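P450-Glo CYP2C9 system: proluciferin substrate with enzyme in mix containing 0.4% BSA, 10 min at room temperature, then NADPH regeneration solution added and incubated 1 h at 37C. Detection reagent stopped reaction; luminescence read after 20 min as RLU.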
In general terms: Quantitative high-throughput screening tests each substance at several concentrations.

Test [2] in a line: Primary qHTS for inhibitors of nuclear receptor binding SET domain protein 2 (NSD2) in an isogenic RCH-ACV NSD2 p.E1099K mutant (9B) (AID 1645876). Further: nearly all actives have a fitted effect of over 70% in size. As to conditions: RCH-ACV NSD2 E1099K (9B) viability, CellTiter-Glo, 72 h; series mostly up to 44.9 µM.
Test [3] can be described thus: Primary qHTS for inhibitors of nuclear receptor binding SET domain protein 2 (NSD2) in an RCH-ACV wild type WT cells (2C) (AID 1645877). Further: nearly all actives have a fitted effect of over 70% in size. As to conditions: RCH-ACV (leukaemia line) NSD2 WT (2C) viability, CellTiter-Glo, 72 h; series mostly up to 44.9 µM.

“And” between values parts separate entries of the source, which are not always exact repeats. Equal values may be shown once. Results filed as inconclusive are left out. The source made the active and inactive calls. Unless noted, the call rests on the fitted dose curve; in most records, active means well fitted curve in the direction sought with a large enough effect; inconclusive means small, poorly fitted or top-dose-only effect, or another doubt; inactive means no such curve, though single readings can be large; an effect the other way counts as inactive or inconclusive.
Potency means the concentration at half of the fitted maximal effect.

Cytochrome P450 2C9 (Homo sapiens), sequence (P11712 whole entry, looked up): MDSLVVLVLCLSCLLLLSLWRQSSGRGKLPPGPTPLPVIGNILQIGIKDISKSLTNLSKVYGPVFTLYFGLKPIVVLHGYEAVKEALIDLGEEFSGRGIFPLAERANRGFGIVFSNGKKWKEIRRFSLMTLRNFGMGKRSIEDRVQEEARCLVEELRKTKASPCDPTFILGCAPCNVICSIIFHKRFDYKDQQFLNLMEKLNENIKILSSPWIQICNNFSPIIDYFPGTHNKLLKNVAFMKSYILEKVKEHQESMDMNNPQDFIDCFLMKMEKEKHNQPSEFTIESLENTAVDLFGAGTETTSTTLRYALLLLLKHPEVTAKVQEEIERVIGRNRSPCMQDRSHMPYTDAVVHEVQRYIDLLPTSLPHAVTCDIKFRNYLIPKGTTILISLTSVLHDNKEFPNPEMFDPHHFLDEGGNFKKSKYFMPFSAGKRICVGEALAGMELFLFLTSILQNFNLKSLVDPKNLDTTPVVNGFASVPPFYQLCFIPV

Regarding `COc1cc2c(cc1NS(=O)(=O)c1ccc(Br)cc1C)n(C)c(=O)n2C`, the Potency in test [1] is 1.69 µM (active); in test [2] it was 7.28 µM (active); in test [3], 7.28 µM (active).

Regarding `CCCNCCc1ccc(NS(=O)(=O)c2ccc(OC(F)(F)F)cc2)cc1`, the Potency in test [1] was 8.49 µM (active); in test [3], 14.5 µM (active).

Turning to `CN(C)C(=O)C(=O)c1cn(C)c2cc(Cl)c(C(=O)N3CCC(Cc4ccc(F)cc4)CC3)cc12`, the Potency result in test [1] is “inactive”. Further, the Potency in test [2] and in test [3] was 23 µM (active) each time.

As to `C#CCNCc1cc2cc(OCc3ccccc3)ccc2[nH]1`, in test [1], the Potency was 3.79 µM (active). The Potency result in test [2] and in test [3] was “inactive” each time.

As to `Fc1ccc(-n2cc(CCCCN3CCC4(CC3)OCc3ccccc34)c3ccccc32)cc1`, the Potency in test [1] was 2.39 µM (active); in test [2], 7.28 µM (active); in test [3] it was 6.49 µM (active).

Turning to `COc1cc2ncnc(Nc3ccc(O)c(Br)c3)c2cc1OC`, the Potency in test [1] is 5.35 µM (active); in test [2], 11.6 µM (active) and 10.5 µM (active); in test [3], 13 µM (active) and 14.8 µM (active).

On to `CCOC(=O)N1c2ccc(C(F)(F)F)cc2C(N(Cc2cc(C(F)(F)F)cc(C(F)(F)F)c2)C(=O)OC)CC1CC` (centres undefined), for which the Potency entry in test [1], in test [2] and in test [3] was “inactive” throughout.

Regarding `CN(C)CC#CCCC(=O)C(O)(c1ccccc1)C1CCC1` (centres undefined), the Potency in test [1] is 10.7 µM (active). Moreover, the Potency entry in test [2] and in test [3] was “inactive” in each case.

On to `COc1ccc(-c2ccc3c(N4CCOCC4C)nc(N4CCOCC4C)nc3n2)cc1CO` (centres undefined), for which the Potency in test [1] was 4.77 µM (active); in test [2], 0.0325 µM (active); in test [3], 0.0515 µM (active).

Regarding `C[C@@H](NC(=O)c1ccc(C#Cc2cccc(F)c2)cn1)C(C)(C)O`, the Potency in test [1] was 16.9 µM (active). The Potency result in test [2] and in test [3] was “inactive” throughout.
